Source: PubChem
ADAM10 inh: human ADAM10 inhibitors, primary screen, biochemical, QFRET, HTS; inhibition, % at 7 µM; Disintegrin and metalloproteinase domain-containing protein 10 (Homo sapiens), O14672; recombinant ADAM10, EDANS/DABCYL FRET peptide cleavage, 3 h; 370,000 compounds, 0.62% hits;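 active means inhibition above a per-campaign cutoff equal to the mean of compounds falling between control-based bounds plus 3 SD, cut at about 20% in these data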;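 further: 0% = DMSO wells while the 100% control is not disclosed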
proKLK7 act: proKLK7 zymogen activators, primary screen, biochemical, fluorescence intensity | 370,000 compounds, 0.9% hits | purified proKLK7, EDANS-DABCYL substrate fluorescence; 100% is mature enzyme control, 0% vehicle | Kallikrein-7 (Homo sapiens), P49862 | activation, % at 7 µM;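 active means activation above the mean of all tested compounds plus 3 SD, computed per campaign excluding outliers beyond control limits, cut at about 13% in these data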
rCAG RNA binder: binders of r(CAG) RNA repeats, primary screen, biochemical, fluorescence. r(CAG) RNA repeat, TO-PRO-1 dye displacement fluorescence. inhibition, % at 3 µM. 370,000 compounds, 1.3% hits. AID 651821, 2012;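 active means inhibition above the plate cutoff, the mean of all test compounds on that plate plus 3 SD, cut at about 35% in these data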;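 further: 0% = DMSO alone and 100% = 100 µM mitoxantrone as full dye displacement; higher means more dye released from RNA so lower well fluorescence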
ADAM17 inh: ADAM17 inhibitors, primary screen, biochemical, QFRET; recombinant ADAM17, EDANS/DABCYL FRET peptide cleavage; AID 720648, 2013; 370,000 compounds, 0.83% hits; Disintegrin and metalloproteinase domain-containing protein 17 (Homo sapiens), P78536; inhibition, % at 6.95 µM;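 active means inhibition above the mean of compounds lying between control limits plus 3 SD, set per campaign, cut at about 8.5% in these data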;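 further: 0% = DMSO-only wells as the low control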
Target sequence (P78536 215-824 limits assumed): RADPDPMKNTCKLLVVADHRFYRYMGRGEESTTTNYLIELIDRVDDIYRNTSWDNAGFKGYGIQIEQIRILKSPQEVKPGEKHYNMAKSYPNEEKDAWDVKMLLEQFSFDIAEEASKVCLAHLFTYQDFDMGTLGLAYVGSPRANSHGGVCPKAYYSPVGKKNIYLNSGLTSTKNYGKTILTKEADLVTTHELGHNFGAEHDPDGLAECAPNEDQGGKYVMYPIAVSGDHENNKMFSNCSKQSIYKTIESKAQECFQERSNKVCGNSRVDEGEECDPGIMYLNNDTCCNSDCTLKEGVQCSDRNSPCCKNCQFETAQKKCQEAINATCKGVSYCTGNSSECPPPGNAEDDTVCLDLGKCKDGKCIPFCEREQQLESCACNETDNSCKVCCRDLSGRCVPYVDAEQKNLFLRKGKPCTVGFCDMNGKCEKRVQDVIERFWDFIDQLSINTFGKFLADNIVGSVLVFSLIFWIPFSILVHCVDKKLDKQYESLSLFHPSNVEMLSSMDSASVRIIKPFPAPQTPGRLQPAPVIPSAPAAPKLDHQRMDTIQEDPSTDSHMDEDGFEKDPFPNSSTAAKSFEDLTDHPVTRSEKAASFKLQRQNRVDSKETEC
NR3A LBD binder: binders of NR3A ligand-binding domain, primary screen, biophysical, differential scanning fluorimetry, uHTS | NR3A LBD differential scanning fluorimetry, Tm shift; 0% = protein alone, 100% = glycine-bound protein | 340,000 compounds, 2.5% hits | AID 1259313, 2017 | Tm shift relative to glycine control, % at 25 µM;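 active means melting temperature shift of at least 10% of the positive control shift, at one fixed dose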
AHR activator: AHR activators, primary screen, cell-based, luminescence, luciferase reporter, human; activation, % at 5 µM; AID 2796, 2010; 320,000 compounds, 2.5% hits; Aryl hydrocarbon receptor (Homo sapiens), P35869; AHR-responsive luciferase reporter cells; in the data active means activation above about 47%;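 further: 0% = vehicle wells and 100% = reference agonist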
AHR act confirm: AHR activators, confirmation, cell-based, luminescence, luciferase reporter, human | AID 2845, 2010 | 2,300 compounds, 87% hits | activation, % at 9 µM | shares compounds with AHR activator | human cells, AHR-responsive luciferase reporter; in the data active means activation above about 49%;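 further: HepG2 hepatoma cells carrying a DRE-driven firefly luciferase reporter; 0% = vehicle wells and 100% = reference agonist wells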
PXR counter: human PXR activators, counter-screen for AHR activator project, cell-based, luciferase luminescence. shares compounds with AHR activator. cell-based PXR reporter. activation, % at 11.6 µM. 2,300 compounds, 88% hits. AID 434939, 2010; in the data active means activation above about 11%;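 further: human hepatoma DPX-2 cells expressing full-length human PXR; 0% = DMSO and 100% = reference agonist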
The depositor's hits bear a star; i = inactive; x = not tested or not shown. This is a sample that favours compounds with a hit; in the whole collection about 7% have one here.

SMILES	ADAM10 inh	proKLK7 act	rCAG RNA binder	ADAM17 inh	NR3A LBD binder	AHR activator	AHR act confirm	PXR counter
COC(=O)[C@H](C(C)C)N1CCc2nnn(Cc3ccc(C)cc3)c2-c2cc(F)ccc2S1(=O)=O	5	0	-1	3	x	x	x	x
COC(=O)[C@]12C[C@H](CC(=O)NCc3ccc(OC)c(OC)c3)C(=O)N(CCC3=CCCCC3)C1=C[C@H](C(C)C)O[C@@H]2C1CC1	7	0	3	1	x	x	x	x
CCc1nc(Nc2ccccc2F)c2oc3ccccc3c2n1	-9	-3	-1	-8	-3	94*	95*	42*
COc1cccc(Cn2ncc3c4sc(S(C)=O)cc4n(C)c3c2=O)c1 (stereo not given)	-11	x	x	-7	x	x	x	x
CCOC(=O)C1(C)CCCCN1C(=O)c1cccc(Cl)c1 (stereo not given)	-9	-1	-1	-7	x	x	x	x
Cc1cccc(NC(=O)c2cc(=O)[nH]c3ccccc23)c1	-2	0	6	-4	0	89*	90*	11*
Fc1ccc(-c2csc(Nc3ccccn3)n2)cc1	-2	0	1	2	-3	83*	107*	18*
Cc1cccc(-c2nc(C#N)c(NC3CCCCC3)o2)c1	-341	-6	3	-69	-13	145*	7	86*
COc1ccc(C(=O)COc2ccccc2C#N)cc1	1	0	1	-6	-2	90*	67*	23*
COc1ccc(-c2sc3cc4c(cc3c2C#Cc2cncn2C)OCO4)cc1	-24	-5	5	-12	-1	82*	103*	15*
CCCC1CCC2(CC1)CCC2OC(=O)Nc1ccc2c(c1)OCO2 (stereo not given)	2	x	x	1	x	x	x	x
Cc1cc(=O)oc2cc(OCCc3ccccc3)ccc12	-375	-9	-3	-148	1	81*	140*	21*
CC(=O)Nc1cccc(NC(=O)c2cccc3cccnc23)c1	-4	0	8	0	5	124*	101*	56*
CCOc1ccc(N=C(NN)c2ccc3ccccc3n2)cc1	-22	-1	1	-3	4	108*	110*	19*
Cc1nc(NC(=O)c2ccc(Cl)cc2)nc2cc3c(cc12)OCO3	-16	-1	2	1	-1	91*	71*	17*
Cn1c(-c2ccc3ccccc3n2)nc2cnccc21	-19	-1	3	-10	-4	89*	119*	23*
O=C(Nc1ccc(F)cc1)C(c1ccnc2ccccc12)N1CCN(c2cccc(C(F)(F)F)n2)CC1 (stereo not given)	-79	0	8	8	x	x	x	x
O=C(Nc1ccnc(-c2cccnc2)n1)c1ccccc1Cl	-6	-1	-5	-3	-3	136*	37	17*
CCN1C(=O)S/C(=C/c2cn(C)c3ccccc23)C1=O	-5	0	3	-3	0	19	x	x
C=CCn1c(O)c(C=Nc2ccccc2)sc1=S	-2	0	5	-1	-4	6	x	x
CCCCNC(=O)c1nc(C2CCN(S(=O)(=O)c3ccc(C(F)(F)F)cc3)CC2)oc1-c1ccccc1	-6	1	2	0	x	x	x	x
COc1ccc2c(C)cc(=O)[nH]c2c1	-10	0	-3	-5	-2	-2	x	x
O=C(N/N=C/c1cn(-c2ccccc2)nc1-c1cccs1)c1ccncc1	-7	0	4	3	-28	16	x	x
COc1ccc(/C=C/C(=O)NC(=S)Nc2cc3oc4ccccc4c3cc2OC)cc1	3	0	5	-3	-1	18	x	x
Fc1ccc(NC(=S)Nc2ccccc2OC(F)F)cc1Cl	1	0	4	-1	5	1	x	x
SMILES	ADAM10 inh	proKLK7 act	rCAG RNA binder	ADAM17 inh	NR3A LBD binder	AHR activator	AHR act confirm	PXR counter
CCOC(=O)Cc1c(C)nc2c(-c3cccc(Br)c3)cnn2c1C	3	-1	2	-2	-3	100*	116*	21*
Cc1oc2c(CN3CCCC3)c(O)ccc2c(=O)c1-c1ccccc1	x	x	x	x	0	1	x	x
Cc1ccc(O)c(NC(=O)c2cccc(NC(=O)c3ccco3)c2)c1	8	0	5	2	-5	104*	129*	21*
O=C(Nc1ccc2c(c1)OCO2)c1c(F)cccc1F	2	-1	-1	-2	0	40	x	x
Cc1c(Cc2ccc3c(c2)OCO3)sc(NC(=O)c2cccc3ccccc23)c1C(N)=O	-5	-4	10	2	0	103*	60*	58*
COc1ccc(S[C@]2(C(=O)N3CCOCC3)CC(=O)N[C@@H]2c2ccc(OC)cc2)cc1	4	0	5	-2	x	x	x	x
Cc1[nH]c2ccccc2c1C(=O)/C=C/c1ccccc1	7	0	7	5	-2	166*	140*	200*
Cc1nc2ccccc2c(=O)n1/N=C/c1ccc(O)cc1O	-14	-3	-1	-2	0	-1	x	x
Cc1cccc2cc(C#N)c(SCCN3CCCCC3)nc12	x	x	x	x	1	81*	101*	48*
CC1S/C(=C(\C#N)C(N)=O)N(c2ccc(F)cc2)C1=O (stereo not given)	-4	0	9	-3	-1	97*	122*	15*
COCCCNC(=O)c1sc2ncnc(N3CCc4ccccc4C3)c2c1C	-21	0	-3	-6	-1	100*	82*	20*
COc1cc2c(cc1NC(=O)C(C)OC(=O)/C=C/c1ccc(OC(F)F)cc1)oc1ccccc12 (stereo not given)	1	0	7	-2	-30	144*	107*	30*
CCc1cccc(NC(=O)C2CCCN(c3cnccn3)C2)c1 (stereo not given)	-31	0	-1	-6	0	91*	58*	41*
CCC(=O)NC(=S)Nc1ccc(NC(=O)COc2ccc(Cl)c(C)c2)cc1	6	-1	10	2	-2	5	x	x
O=C(Cn1nc(CNc2ccc(Cl)cc2)[n+]2c1CCCCC2)c1ccc(Br)cc1	-2	0	6	-2	-5	100*	8	24*
Nc1ncnc2c1ncn2[C@@H]1O[C@H](C(=O)N[C@@H](CCc2ccccc2)C(=O)N2CCN(CC(=O)N3CCCC3)CC2)[C@@H](O)[C@H]1O	-14	0	0	-6	x	x	x	x
O=C(Nc1cccc(Cl)c1)c1ccc(=O)[nH]n1	-1	-1	0	-3	1	148*	104*	x
